From PubChem BioAssay (Tox21) come the findings set out here.

Test [1] can be described thus: Human pregnane X receptor (PXR) small molecule agonists, qHTS cell viability counter screen (AID 1346977). Note: nearly all actives have a fitted effect of over 50% in size. Note: potency is the fitted concentration of half-maximal effect. In a few lines: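 After a 5hr pre-incubation, PXR-Luc HepG2 cells received compounds plus positive control in DMSO and were kept 24hr at 37C. Cell viability was quantified by fluorescence from CellTiter-Fluor added for the final hour.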
A general note: Quantitative high-throughput screening tests each substance at several concentrations.

Test [2] is described as follows: Caspase-3/7 induction in HepG2 cells by small molecules, qHTS assay (AID 1346978). Note: nearly all actives have a fitted effect of over 15% in size. In a few lines:
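Wild-type HepG2 cells, 2,000/well, settled 5 hr at 37 C and 5% CO2, then compound-treated for 17 hr; caspase-3/7 activity read by luminescent Caspase-Glo 3/7 after 30 min at room temperature.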

The nature of test [3]: Caspase-3/7 induction in CHO-K1 cells by small molecules, qHTS cell viability counter screen (AID 1346979). Note: nearly all actives have a fitted effect of over 35% in size. Note: potency is the fitted concentration of half-maximal effect. In a few lines:
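Multiplexed with Caspase-Glo 3/7 in CHO-K1 cells, this counter screen added CellTiter-Fluor after 16hr of compound exposure and recorded fluorescence 1hr later.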

Test [4] can be described thus: Caspase-3/7 induction in CHO-K1 cells by small molecules, qHTS assay (AID 1346980). Note: nearly all actives have a fitted effect of over 15% in size. Note: potency is the fitted concentration of half-maximal effect. Put shortly:
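Wild-type CHO-K1 cells exposed to compounds for 17hr at 37 C, 5% CO2. Caspase-3/7 activity then measured by Caspase-Glo 3/7 luminescence after 30min at room temperature.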

Test [5] in a line: Caspase-3/7 induction in HepG2 cells by small molecules, qHTS cell viability counter screen (AID 1346981). Note: series mostly up to about 92 µM; nearly all actives have a fitted effect of over 30% in size. In a few lines:
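Cell viability is measured as a cytotoxicity counter screen alongside the Caspase-Glo 3/7 readout in identical wells. Wild-type HepG2 cells are treated with test compounds for 16 hr at 37 C before CellTiter-Fluor addition and a 1-hr incubation.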

In test [6] the target is Nuclear receptor subfamily 1 group I member 2 (Homo sapiens) (UniProt O75469). Description: Human pregnane X receptor (PXR) small molecule agonists, qHTS assay (AID 1346982). Note: nearly all actives have a fitted effect of over 35% in size. Note: potency is the fitted concentration of half-maximal effect. In a few lines:
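Cells: HepG2 stably carrying PXR-Luc. Medium held 5% charcoal-stripped FBS. Compounds in DMSO added after 5 hr plating, incubated 24 hr, then luminescence quantified with ONE-Glo.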

Test [7] addresses Cytochrome P450 2C19 (Homo sapiens) (UniProt P33261). Description: Cytochrome P450 Family 2 Subfamily C Member 19 (CYP2C19) small molecule antagonists: luciferase reporter qHTS assay (AID 1671197). Note: nearly all actives have a fitted effect of over 65% in size. Note: potency is the fitted concentration of half-maximal effect. In a few lines:
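Light output is proportional to CYP2C19 activity: proluciferin substrate is converted to luciferin, then detected by a luciferin detection reagent that also stops the 1 h, 37C NADPH-driven reaction. Ketoconazole serves as positive control.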
For orientation: In a reporter assay the amount or activity of a reporter protein is the signal.

Test [8] deals with Cytochrome P450 2C9 (Homo sapiens) (UniProt P11712). Kind of test: Cytochrome P450 Family 2 Subfamily C Member 9 (CYP2C9) small molecule antagonists: luciferase reporter qHTS assay (AID 1671198). Note: nearly all actives have a fitted effect of over 50% in size. Note: potency is the fitted concentration of half-maximal effect. In a few lines: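 P450-Glo proluciferin substrate with CYP2C9 enzyme; 10 min RT preincubation, then NADPH regeneration 1 h at 37C; luciferin detection reagent 20 min RT, luminescence in relative luminescence units.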

In test [9] the target is Cytochrome P450 1A2 (Homo sapiens) (UniProt P05177). Kind of test: Cytochrome P450 Family 1 Subfamily A Member 2 (CYP1A2) small molecule antagonists: luciferase reporter qHTS assay (AID 1671199). Note: nearly all actives have a fitted effect of over 50% in size. Note: potency is the fitted concentration of half-maximal effect. Put shortly: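 Compounds were incubated with CYP1A2 and a luminogenic proluciferin substrate for 10 min at room temperature before the reaction was started with NADPH regeneration solution. After 1 h, detection reagent was added and light output, proportional to CYP activity, was recorded.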

Test [10] has as its target Voltage-gated inwardly rectifying potassium channel KCNH2 (Homo sapiens) (UniProt Q12809). Description: Human Ether-a-go-go-Related Gene (hERG) channel small molecule antagonists: fluorescence cell-based qHTS assay (AID 1671200).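 Note: hERG-expressing U2OS cells given a thallium stimulus after FluxOR II dye loading; series mostly up to about 77 µM; nearly all actives have a fitted effect of over 50% in size.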 Put shortly: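 Cell line hERG-U2OS; dye FluxOR II, 1 h RT dark; Tl+ stimulus; ex 480/em 540 nm, read each second for 2 min.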
On the technique in general: The hERG channel carries a current that helps repolarise heart muscle cells.

Test [11] addresses Cytochrome P450 3A4 (Homo sapiens) (UniProt P08684). Kind of test: Cytochrome P450 Family 3 Subfamily A Member 4 (CYP3A4) small molecule antagonists: luciferase reporter qHTS assay (AID 1671201). Note: nearly all actives have a fitted effect of over 50% in size. Note: potency is the fitted concentration of half-maximal effect. In a few lines: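 Room-temperature assay throughout: 10 min compound–enzyme/substrate preincubation, 1 h reaction after NADPH regeneration solution, 20 min detection. Luciferin formed from proluciferin substrate is quantified by luminescence.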

Test [12] addresses Cytochrome P450 2D6 (Homo sapiens) (UniProt P10635). Description: Cytochrome P450 Family 2 Subfamily D Member 6 (CYP2D6) small molecule antagonists: luciferase reporter qHTS assay (AID 1671196). Note: nearly all actives have a fitted effect of over 50% in size. Note: potency is the fitted concentration of half-maximal effect. In a few lines: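 Enzyme and proluciferin substrate were first combined with test chemical for 10 min at room temperature. Adding NADPH regeneration solution started a 1 h reaction, stopped with luciferin detection reagent and read by luminescence 20 min later.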

In test [13] the target is Nuclear receptor subfamily 1 group I member 2 (Rattus norvegicus) (UniProt Q9R1A7). Description: Rat pregnane X receptor (rPXR) activation by small molecules, qHTS assay (AID 1346983). Note: nearly all actives have a fitted effect of over 20% in size. To be noted: rPXR luciferase reporter cells, One-Glo luminescence, 24 h; stronger effect = higher value. Put shortly: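 Cell-based rPXR activation assay: rPXR cells, 2,000 per well, rested 5hr at 37 C, then exposed to compounds in DMSO for 24 hr at 37 C. Luciferase activity read by One-Glo luminescence after 30 min at room temperature.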

The target in test [14] is Nuclear receptor subfamily 1 group I member 2 (Homo sapiens) (UniProt O75469). Kind of test: CYP3A4 induction through human pregnane X receptor (PXR) by small molecules, qHTS assay (AID 1346984). Note: nearly all actives have a fitted effect of over 40% in size. Put shortly:
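Quantitative HTS in DPX-2 cells, i.e. HepG2 transfected with PXR response element and CYP3A4-promoter luciferase. Compounds in DMSO incubated 24hr at 37C; then P450-Glo CYP3A4 substrate, 3uM final, 3hr; One-Glo luminescence.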

Test [15] shares this target. Kind of test: Human pregnane X receptor (PXR) activation by small molecules, qHTS assay (AID 1346985). Note: nearly all actives have a fitted effect of over 40% in size. In a few lines:
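DPX-2 cells (HepG2 co-transfected with a PXR response element and a CYP3A4-promoter luciferase construct) were seeded at 2,000 per well, rested 5 hr at 37C, then exposed to DMSO-dissolved compounds for 24 hr. Activation was read as luciferase luminescence.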

Several values for one entry are separate records, joined by “and”; a condition that tells them apart may be missing. Equal values may be shown once. Results filed as inconclusive are left out. Some structures have more than one record in an assay (separate samples or runs), and their calls can disagree. Activity calls are given as the source filed them. Calls come from the whole dose curve; as a rule, active = well fitted curve in the direction sought with a large enough effect in the repeat runs; inconclusive = weak or mixed curves; inactive = no such curve, though single readings can be large; an effect the other way counts as inactive or inconclusive.
% is set by controls: 0 for no effect and ±100 for the full control effect.

Chain of Voltage-gated inwardly rectifying potassium channel KCNH2 (Homo sapiens) (Q12809 whole entry, looked up): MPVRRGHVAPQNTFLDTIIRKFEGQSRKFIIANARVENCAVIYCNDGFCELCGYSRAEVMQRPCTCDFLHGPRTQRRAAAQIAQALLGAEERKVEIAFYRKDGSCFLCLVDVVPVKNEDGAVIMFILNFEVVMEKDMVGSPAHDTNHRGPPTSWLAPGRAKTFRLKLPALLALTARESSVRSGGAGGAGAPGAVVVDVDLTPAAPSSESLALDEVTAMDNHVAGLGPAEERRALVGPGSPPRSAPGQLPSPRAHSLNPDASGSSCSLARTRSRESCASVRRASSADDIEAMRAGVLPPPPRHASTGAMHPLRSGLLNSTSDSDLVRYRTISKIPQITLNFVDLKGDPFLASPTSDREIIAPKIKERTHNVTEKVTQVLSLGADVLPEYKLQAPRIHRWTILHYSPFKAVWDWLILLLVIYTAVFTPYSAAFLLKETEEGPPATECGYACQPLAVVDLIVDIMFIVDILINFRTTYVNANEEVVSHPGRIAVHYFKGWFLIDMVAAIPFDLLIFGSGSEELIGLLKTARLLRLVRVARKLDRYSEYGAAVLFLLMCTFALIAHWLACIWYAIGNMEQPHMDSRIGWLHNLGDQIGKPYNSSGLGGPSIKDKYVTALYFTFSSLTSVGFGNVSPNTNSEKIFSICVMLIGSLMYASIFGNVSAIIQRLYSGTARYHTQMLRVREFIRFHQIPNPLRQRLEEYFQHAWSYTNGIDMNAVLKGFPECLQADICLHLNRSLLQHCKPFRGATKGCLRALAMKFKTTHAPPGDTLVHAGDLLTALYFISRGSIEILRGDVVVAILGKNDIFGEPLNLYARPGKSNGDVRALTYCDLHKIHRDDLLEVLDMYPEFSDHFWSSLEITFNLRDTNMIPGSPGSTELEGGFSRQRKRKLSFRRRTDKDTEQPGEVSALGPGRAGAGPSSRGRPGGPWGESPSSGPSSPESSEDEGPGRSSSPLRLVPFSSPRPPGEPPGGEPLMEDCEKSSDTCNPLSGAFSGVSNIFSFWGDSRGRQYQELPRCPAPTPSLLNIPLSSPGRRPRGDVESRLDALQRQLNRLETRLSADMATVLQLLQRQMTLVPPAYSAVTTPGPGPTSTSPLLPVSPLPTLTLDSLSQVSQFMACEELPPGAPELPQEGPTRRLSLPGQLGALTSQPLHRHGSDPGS
Chain of Cytochrome P450 3A4 (Homo sapiens) (P08684 whole entry, looked up): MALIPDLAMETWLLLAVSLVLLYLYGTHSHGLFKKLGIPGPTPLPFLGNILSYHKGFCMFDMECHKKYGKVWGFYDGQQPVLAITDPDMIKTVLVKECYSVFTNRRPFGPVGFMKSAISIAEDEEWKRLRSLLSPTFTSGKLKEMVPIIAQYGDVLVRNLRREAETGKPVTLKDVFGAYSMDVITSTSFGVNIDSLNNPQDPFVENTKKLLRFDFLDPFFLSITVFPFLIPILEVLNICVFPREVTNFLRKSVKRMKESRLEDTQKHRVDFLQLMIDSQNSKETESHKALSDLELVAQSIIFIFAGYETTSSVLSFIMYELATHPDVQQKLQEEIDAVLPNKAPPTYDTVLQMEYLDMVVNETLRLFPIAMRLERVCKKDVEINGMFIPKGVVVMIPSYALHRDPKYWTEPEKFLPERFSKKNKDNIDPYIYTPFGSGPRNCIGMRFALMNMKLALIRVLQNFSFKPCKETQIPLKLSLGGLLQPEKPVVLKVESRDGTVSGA
Chain of Nuclear receptor subfamily 1 group I member 2 (Homo sapiens) (O75469 whole entry, looked up): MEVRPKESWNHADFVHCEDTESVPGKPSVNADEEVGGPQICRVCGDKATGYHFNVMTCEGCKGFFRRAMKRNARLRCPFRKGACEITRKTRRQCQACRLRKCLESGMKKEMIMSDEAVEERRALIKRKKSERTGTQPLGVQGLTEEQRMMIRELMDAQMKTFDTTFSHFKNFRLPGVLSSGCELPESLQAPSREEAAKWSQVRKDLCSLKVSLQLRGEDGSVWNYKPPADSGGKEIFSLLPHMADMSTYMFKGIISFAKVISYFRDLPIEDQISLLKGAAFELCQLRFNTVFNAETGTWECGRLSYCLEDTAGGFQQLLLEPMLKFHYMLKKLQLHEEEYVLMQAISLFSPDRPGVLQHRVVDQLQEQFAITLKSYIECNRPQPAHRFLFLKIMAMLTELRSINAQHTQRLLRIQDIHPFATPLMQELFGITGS
Chain of Cytochrome P450 1A2 (Homo sapiens) (P05177 whole entry, looked up): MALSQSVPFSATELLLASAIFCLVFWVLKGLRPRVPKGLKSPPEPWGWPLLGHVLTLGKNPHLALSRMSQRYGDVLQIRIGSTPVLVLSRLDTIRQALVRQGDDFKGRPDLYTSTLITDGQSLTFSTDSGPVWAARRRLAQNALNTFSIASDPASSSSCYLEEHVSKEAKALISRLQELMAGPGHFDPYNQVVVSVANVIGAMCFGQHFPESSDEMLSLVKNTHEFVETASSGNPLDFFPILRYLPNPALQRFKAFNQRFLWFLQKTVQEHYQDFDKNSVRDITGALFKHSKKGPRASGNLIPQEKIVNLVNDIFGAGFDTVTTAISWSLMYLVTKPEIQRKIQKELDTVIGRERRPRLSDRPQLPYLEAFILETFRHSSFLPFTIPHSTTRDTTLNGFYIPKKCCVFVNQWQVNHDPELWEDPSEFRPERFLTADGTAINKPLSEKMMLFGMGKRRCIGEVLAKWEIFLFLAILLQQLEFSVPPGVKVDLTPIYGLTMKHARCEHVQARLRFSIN
Chain of Cytochrome P450 2D6 (Homo sapiens) (P10635 whole entry, looked up): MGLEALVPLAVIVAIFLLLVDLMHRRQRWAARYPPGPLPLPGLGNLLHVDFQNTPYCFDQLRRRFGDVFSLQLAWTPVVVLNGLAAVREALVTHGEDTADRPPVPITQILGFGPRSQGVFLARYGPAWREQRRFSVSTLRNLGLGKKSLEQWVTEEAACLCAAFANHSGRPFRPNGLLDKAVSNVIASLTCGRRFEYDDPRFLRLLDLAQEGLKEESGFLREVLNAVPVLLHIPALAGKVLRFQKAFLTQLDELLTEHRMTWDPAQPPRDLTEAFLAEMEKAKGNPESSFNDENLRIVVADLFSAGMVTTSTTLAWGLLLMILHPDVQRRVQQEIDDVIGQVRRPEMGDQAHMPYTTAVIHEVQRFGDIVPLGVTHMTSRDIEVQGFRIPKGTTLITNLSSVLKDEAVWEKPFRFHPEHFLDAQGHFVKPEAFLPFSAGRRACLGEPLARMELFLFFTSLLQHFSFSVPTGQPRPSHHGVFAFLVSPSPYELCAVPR
Chain of Cytochrome P450 2C9 (Homo sapiens) (P11712 whole entry, looked up): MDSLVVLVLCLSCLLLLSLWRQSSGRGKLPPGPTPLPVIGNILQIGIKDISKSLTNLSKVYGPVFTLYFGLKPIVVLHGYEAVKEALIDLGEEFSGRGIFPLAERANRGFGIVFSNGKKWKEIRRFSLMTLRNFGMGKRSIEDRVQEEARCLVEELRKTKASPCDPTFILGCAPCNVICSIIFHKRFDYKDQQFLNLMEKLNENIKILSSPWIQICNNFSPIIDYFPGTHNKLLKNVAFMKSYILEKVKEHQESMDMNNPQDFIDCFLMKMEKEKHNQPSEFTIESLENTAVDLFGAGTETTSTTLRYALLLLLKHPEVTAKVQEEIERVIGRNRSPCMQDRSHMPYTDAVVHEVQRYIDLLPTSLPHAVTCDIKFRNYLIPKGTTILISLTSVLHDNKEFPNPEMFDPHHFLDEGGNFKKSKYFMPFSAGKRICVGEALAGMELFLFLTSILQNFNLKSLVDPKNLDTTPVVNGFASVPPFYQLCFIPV
Chain of Cytochrome P450 2C19 (Homo sapiens) (P33261 whole entry, looked up): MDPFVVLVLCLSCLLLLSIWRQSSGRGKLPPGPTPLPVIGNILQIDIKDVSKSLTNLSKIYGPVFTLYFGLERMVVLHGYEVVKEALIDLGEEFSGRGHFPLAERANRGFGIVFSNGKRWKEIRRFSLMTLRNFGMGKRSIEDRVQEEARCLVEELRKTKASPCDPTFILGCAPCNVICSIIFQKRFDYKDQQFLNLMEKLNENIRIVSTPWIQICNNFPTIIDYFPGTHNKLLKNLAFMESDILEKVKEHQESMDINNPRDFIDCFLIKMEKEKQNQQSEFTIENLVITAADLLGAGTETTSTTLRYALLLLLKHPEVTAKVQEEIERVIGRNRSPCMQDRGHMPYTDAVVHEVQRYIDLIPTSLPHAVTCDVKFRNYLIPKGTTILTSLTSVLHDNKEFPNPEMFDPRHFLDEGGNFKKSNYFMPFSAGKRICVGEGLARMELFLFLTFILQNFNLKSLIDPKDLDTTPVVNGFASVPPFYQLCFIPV
Chain of Nuclear receptor subfamily 1 group I member 2 (Rattus norvegicus) (Q9R1A7 whole entry, looked up): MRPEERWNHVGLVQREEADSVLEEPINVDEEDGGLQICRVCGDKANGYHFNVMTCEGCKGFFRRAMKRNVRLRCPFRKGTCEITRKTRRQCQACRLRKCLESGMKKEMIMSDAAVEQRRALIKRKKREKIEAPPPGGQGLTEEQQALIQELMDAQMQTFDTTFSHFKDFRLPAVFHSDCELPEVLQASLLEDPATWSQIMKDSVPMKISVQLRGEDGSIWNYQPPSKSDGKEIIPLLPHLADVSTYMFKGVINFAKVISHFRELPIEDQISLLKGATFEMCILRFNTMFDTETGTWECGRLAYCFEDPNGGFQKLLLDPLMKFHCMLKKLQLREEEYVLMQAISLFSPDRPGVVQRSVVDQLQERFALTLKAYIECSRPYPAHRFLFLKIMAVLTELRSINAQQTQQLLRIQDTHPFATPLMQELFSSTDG

Take `c1cnc2c(c1)ccc1cccnc12`: the Potency is 1.26 µM (active) in test [1]; 4.37 µM (active) and 6.11 µM (active) and 9.69 µM (active) in test [3]; 978 nM (active) and 1.37 µM (active) and inactive in [4]; 2.76 µM (active) and 10.9 µM (active) and 24.3 µM (active) in test [6]; 10.1 µM (active) and 8.94 µM (active) and 10 µM (active) in [7]; 8.94 µM (active) in test [8]. Besides, the Potency in test [9] was 10.1 µM (active) and 14.2 µM (active) and 11.2 µM (active). In addition, the Potency entry in [2], in [5], in test [10] and in test [11] was “inactive” throughout.
On to `CS(=O)(=O)c1ccc(Cl)cc1`, for which the Potency result in test [1], in [2], in test [3], in [4], in test [5] and in [6] was “inactive” in each case. Further, the Potency entry in test [12], in [7], in [8], in test [9], in [10] and in test [11] was “inactive” throughout.
For the compound `COc1cc(NC(=O)CC(C)=O)c(OC)cc1Cl`, the Potency result in [1], in test [2], in test [3], in test [4], in test [5] and in test [10] was “inactive” throughout. Further, the Potency in test [6] was 68.9 µM (active) and 24.3 µM (active); in [12] it was 79.6 µM (active); in test [7] it was 40.1 µM (active) and 39.9 µM (active); in test [8], 40.1 µM (active) and 39.9 µM (active); in test [9], 3.57 µM (active) and 5.64 µM (active); in test [11] it was 14.2 µM (active) and 15.9 µM (active).
As for `CC1=CC(=O)CC(C)(C)C1`, the Potency result in [1], in test [2], in [3], in [4], in test [5] and in test [12] was “inactive” each time. Besides, the Potency entry in test [8], in test [10] and in [11] was “inactive” in each case. The Potency in test [6] is 62.9 µM (active) and inactive; in [7], 18.4 µM (active) and inactive; in test [9] it was 36.6 µM (active) and inactive.
On to `OB(O)O`, for which the Potency result in test [1], in [2], in test [3], in test [4], in test [5] and in test [6] was “inactive” in each case. For the same compound, the Potency entry in test [14], in test [12], in test [7], in test [8], in test [9] and in [10] was “inactive” each time. Moreover, the Potency entry in test [11] is “inactive”. In [13], the max activation is -0.586% (inactive). In test [15], the compound was called inactive.
As to `CC(C)=CCC/C(C)=C/C=O`, the Potency entry in [1], in test [2], in [3], in test [4], in [5] and in test [6] was “inactive” in each case. The Potency entry in [12], in test [7], in test [9] and in test [10] was “inactive” in each case. For the same compound, the Potency entry in [8] was “inactive and 79.6 µM (active)”; in [11], “inactive and 35.6 µM (active)”.
`CCCCCCCCCCCCCC(=O)O`: the Potency entry in test [1], in test [2], in [3], in [4], in test [5] and in test [6] was “inactive” throughout. Also, the Potency entry in test [12], in test [7], in [8], in test [10] and in test [11] was “inactive” in each case. In addition, the Potency result in test [9] was “inactive and 71 µM (active)”.
As for `COC(=O)/C=C\C(=O)OC`, the Potency entry in test [1], in [2], in test [3], in test [4], in test [5] and in test [6] was “inactive” in each case. For the same compound, the Potency result in test [12], in test [7], in test [8], in test [9], in test [10] and in [11] was “inactive” in each case.
